Measurements from PubChem BioAssay (NCI).
About 83,000 compounds went through this panel and 20% of them were active in at least one assay; those are over-represented in the sample as a whole.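 Single-concentration screen, 48 h exposure, 96-well plates. Endpoint: percent growth. Below 10 = active.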 Values without a mark were called inactive. Activity calls are given as the source filed them.

Legend:
Test in all cases: NCI-60 one-dose screen, 48 h (100 = growth as untreated, 0 = no growth, -100 = all killed)
Settings in all cases: 10 µM unless noted
HCT-15 colon = test system: HCT-15 colon
HT29 colon = test system: HT29 colon
SNB-75 CNS = test system: SNB-75 CNS
SNB-19 CNS = test system: SNB-19 CNS
U251 CNS = test system: U251 CNS
PC-3 prostate = test system: PC-3 prostate
SK-MEL-5 melanoma = test system: SK-MEL-5 melanoma
UACC-62 melanoma = test system: UACC-62 melanoma
LOX IMVI melanoma = test system: LOX IMVI melanoma
SK-MEL-28 melanoma = test system: SK-MEL-28 melanoma
SK-MEL-2 melanoma = test system: SK-MEL-2 melanoma
EKVX NSCLC = test system: EKVX NSCLC
SN12C renal = test system: SN12C renal
UO-31 renal = test system: UO-31 renal
TK-10 renal = test system: TK-10 renal
ACHN renal = test system: ACHN renal
CAKI-1 renal = test system: CAKI-1 renal
A498 renal = test system: A498 renal
CCRF-CEM leukemia = test system: CCRF-CEM leukemia
MOLT-4 leukemia = test system: MOLT-4 leukemia

Compound | growth (HCT-15 colon) | growth (HT29 colon) | growth (SNB-75 CNS) | growth (SNB-19 CNS) | growth (U251 CNS) | growth (PC-3 prostate) | growth (SK-MEL-5 melanoma) | growth (UACC-62 melanoma) | growth (LOX IMVI melanoma) | growth (SK-MEL-28 melanoma) | growth (SK-MEL-2 melanoma) | growth (EKVX NSCLC) | growth (SN12C renal) | growth (UO-31 renal) | growth (TK-10 renal) | growth (ACHN renal) | growth (CAKI-1 renal) | growth (A498 renal) | growth (CCRF-CEM leukemia) | growth (MOLT-4 leukemia)
Cc1ccc(C)n1-c1ccccc1-n1c(C)ccc1C | 115% | 103% | 87.2% | 108% | 102% | 98.7% | 104% | 87.5% | 90.9% | 93.6% | 108% | 92.5% | 93.5% | 98.1% | 128% | 102% | 71.7% | 97.9% | 124% | 78.7%
COc1ccc(/C=C/C(=O)c2cc3c(N)c(C(=O)Nc4cccc5ccccc45)sc3nc2C)cc1 | 44.1% | 70.2% | 53.6% | 56.3% | 45.3% | 75.6% | 68.9% | 21.3% | 60.1% | 64.9% | 70.9% | 92.4% | 87.5% | 62.7% | 94.2% | 71.8% | 48.6% | 44.2% | 33.6% | 100%
Cn1c(=O)cc2c3c(c(NCCCO)ccc31)C(=O)c1ccccc1-2 | 39.5% | 23.1% | 39.3% | 47.3% | 37.5% | 45.2% | 40.2% | 40.4% | 26.6% | 71.4% | 73.9% | 73.2% | 46.8% | 13.1% | 29.1% | 25.3% | 44.7% | 64.2% | 48.3% | 19.2%
CSc1nc2ccccc2cc1/C=C1/C=C(c2ccccc2)NC1=O | 41.3% | 38.9% | 79.3% | 80.1% | 78.8% | 70.4% | 82.3% | 64% | 74.4% | 92.6% | 81% | 84.9% | 94.1% | 91.9% | 123% | 102% | 77.9% | 69.9% | 68.8% | 36.3%
COCCOc1cc2ncnc(N3CCN(c4ncc(S(=O)(=O)N5CCCCC5)cn4)CC3)c2cc1OCCOC | 89.9% | 109% | 110% | 96.2% | 97.7% | 88.7% | 102% | 95.3% | 87.4% | 112% | 105% | 104% | 104% | 78.1% | 106% | 115% | 101% | 92.1% | 84.5% | 91.9%
CCCCCCC12CCC(=O)N1CCc1cncn12 (stereo not given) | 102% | 100% | 116% | 105% | 100% | 98.3% | 99.1% | 95.6% | 102% | 112% | 108% | 99.9% | 102% | 109% | 92.5% | 109% | 109% | 99.2% | 95.4% | 104%
O=C(Nc1nc2cc(C(=O)N3CCN(C(c4ccccc4)c4ccccc4)CC3)ccc2o1)c1ccc(NC2CCCCC2)c([N+](=O)[O-])c1 | 35.1% | 62.2% | 71.7% | 48.3% | 32.5% | 53.9% | 49.7% | 45.8% | 45.5% | 66.5% | 90.8% | 52.5% | 53.8% | 66.5% | 84.5% | 47% | 54.5% | 76.2% | 28.3% | 47.9%
CC(C)C1=NOC(=O)C1=Cc1cn(-c2ccccc2)nc1-c1ccc(F)cc1 | 61.4% | 28.8% | 70.6% | 81.7% | 51.3% | 38.5% | 78.9% | 75.5% | 6.17% (active) | 82.7% | 94.6% | 97.2% | 62.8% | 74.2% | 75.2% | 71.4% | 62.2% | 82.2% | 10.7% | 17.8%
CSc1oc(C)nc1[P+](c1ccccc1)(c1ccccc1)c1ccccc1 | 104% | 53.9% | 75.9% | 45% | 42.2% | 52.1% | -9.07% (active) | 47.2% | 28.7% | 61.1% | 84.4% | 73.8% | 82.2% | 102% | 88.2% | 97.6% | 88% | 64.5% | 51.8% | 68%
CN1C(=O)/C(=C\c2nc([P+](c3ccccc3)(c3ccccc3)c3ccccc3)c(N3CCOCC3)o2)SC1=S | 91.3% | 98.3% | 92.1% | 12.5% | 66.2% | 46.1% | 78.4% | -3.31% (active) | 86.1% | 11% | 71.5% | 92.3% | 68.4% | 80.4% | 106% | 102% | 91.5% | 85.6% | 19.9% | 81.5%
Nc1c(C(=O)Nc2ccncc2)sc2nc3c(cc12)C(O)CCC3 (stereo not given) | 86.3% | 85.4% | 105% | 95.4% | 91.6% | 94.6% | 92.4% | 80% | 105% | 85.5% | 97.4% | 99.9% | 96.3% | 81.8% | 91% | 96.4% | 99.6% | 112% | 94.6% | 98%
COC(=O)[C@@H](CCCCNC(=O)[C@]12CCC(C)(C)C[C@@H]1C1=CC[C@@H]3[C@@]4(C)C/C(=C/c5ccco5)C(=O)C(C)(C)[C@@H]4CC[C@@]3(C)[C@]1(C)CC2)NC(=O)[C@]12CCC(C)(C)C[C@@H]1C1=CC[C@@H]3[C@@]4(C)C/C(=C/c5ccco5)C(=O)C(C)(C)[C@@H]4CC[C@@]3(C)[C@]1(C)CC2 | 103% | 112% | 106% | 95.3% | 106% | 90.3% | 97.5% | 97.8% | 107% | 107% | 108% | 105% | 98.7% | 79.2% | 102% | 107% | 98.5% | 116% | 99.3% | 97%
Nc1ncnc2c1c(-c1cccc(Cl)c1)nn2CC(=O)N1CCOCC1 | 101% | 99.7% | 94.2% | 93.9% | 102% | 96.6% | 101% | 93.7% | 103% | 105% | 106% | 104% | 100% | 80.7% | 97% | 95.6% | 91.8% | 118% | 102% | 110%
CN(C)CC1CCC(CN(C)C)C1=O (stereo not given) | 105% | 103% | 102% | 102% | 102% | 96.7% | 108% | 102% | 106% | 112% | 96.8% | 133% | 106% | 85.4% | 92.1% | 110% | 108% | 103% | 27.9% | 64.4%
COc1cc(-c2cncn2-c2ccc(-c3nc4ccc(F)cc4s3)cc2)ccc1F | 30.5% | 30.8% | 127% | 86.7% | 83% | 107% | 68.7% | 84.8% | 86.7% | 95.9% | 37.7% | 95.8% | 94.7% | 71.9% | 92.1% | 3.23% (active) | 25.7% | 74.5% | 81.5% | 63.6%
